Bioassay records as filed in PubChem.
GAA850 FXN act: FXN promoter activators, primary screen, cell-based, luciferase luminescence, HEK293 lucGAA850 | HEK293 lucGAA850 FXN promoter luciferase reporter, 24 h; percent of 10 µM SAHA response | activation, % at 6 µM | 360,000 tested, 0.56% active | AID 540364, 2011;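 active means activation above the average of all compounds screened plus 3 SD, cutoff fixed separately per campaign, cut at about 7.5% in these data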;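 further: 0% = DMSO wells and 100% = 10 µM SAHA wells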
HSF1 activator: HSF-1 activators, primary screen, NIH3T3-HGL cells, MG132 stress, luminescence, single point | NIH3T3-HGL HSF-1 luciferase reporter, 8 h; 100% = twice DMSO control signal | 300,000 tested, 1.7% active | activation, % at 9 µM;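 active means mean replicate activation of at least 50% with a set share of replicates each reaching 50%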;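 further: 0% = median of the neutral control wells and 100% = twice that signal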
HSF1 inh: HSF1 inhibitors in luciferase reporter cells, primary screen, cell-based, NIH3T3, luminescence; 300,000 tested, 0.77% active; NIH3T3-HGL HSE-luciferase, MG132-induced, luminescence 8 h; stronger effect = lower value; activity change, negative = inhibition, % at 7.5 µM (by protocol); AID 2098, 2009;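 active means more than half of replicate wells show activity change below -50%, luminescence cut by over half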;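 further: luciferase reports HSF-1 transcriptional activity via heat shock element; 0% = median of DMSO wells and -100% = zero luminescence signal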
NR0B1 inh: DAX1 (NR0B1) inhibitors, primary screen, cell-based, HEK293, Gal4-DAX1, luciferase luminescence; Nuclear receptor subfamily 0 group B member 1 (Homo sapiens), P51843; HEK293 Gal4-DAX1 luciferase reporter; inhibition, % at 6.75 µM; 340,000 tested, 0.99% active; AID 504766, 2011;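 active means inhibition above the mean over all tested compounds plus 3 SD, cut at about 4.2% in these data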;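 further: 0% = DAX1-transfected cells with DMSO and 100% = empty-vector control cells with DMSO; inhibition shows as a rise in luminescence from relieved DAX1 repression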
AHR act: AHR activators, primary screen, cell-based, luminescence, luciferase reporter, human; AHR-responsive luciferase reporter cells; activation, % at 5 µM; 320,000 tested, 2.5% active; in the data active means activation above about 47%;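 further: 0% = vehicle wells and 100% = reference agonist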
Target sequence (P35869 whole entry, looked up): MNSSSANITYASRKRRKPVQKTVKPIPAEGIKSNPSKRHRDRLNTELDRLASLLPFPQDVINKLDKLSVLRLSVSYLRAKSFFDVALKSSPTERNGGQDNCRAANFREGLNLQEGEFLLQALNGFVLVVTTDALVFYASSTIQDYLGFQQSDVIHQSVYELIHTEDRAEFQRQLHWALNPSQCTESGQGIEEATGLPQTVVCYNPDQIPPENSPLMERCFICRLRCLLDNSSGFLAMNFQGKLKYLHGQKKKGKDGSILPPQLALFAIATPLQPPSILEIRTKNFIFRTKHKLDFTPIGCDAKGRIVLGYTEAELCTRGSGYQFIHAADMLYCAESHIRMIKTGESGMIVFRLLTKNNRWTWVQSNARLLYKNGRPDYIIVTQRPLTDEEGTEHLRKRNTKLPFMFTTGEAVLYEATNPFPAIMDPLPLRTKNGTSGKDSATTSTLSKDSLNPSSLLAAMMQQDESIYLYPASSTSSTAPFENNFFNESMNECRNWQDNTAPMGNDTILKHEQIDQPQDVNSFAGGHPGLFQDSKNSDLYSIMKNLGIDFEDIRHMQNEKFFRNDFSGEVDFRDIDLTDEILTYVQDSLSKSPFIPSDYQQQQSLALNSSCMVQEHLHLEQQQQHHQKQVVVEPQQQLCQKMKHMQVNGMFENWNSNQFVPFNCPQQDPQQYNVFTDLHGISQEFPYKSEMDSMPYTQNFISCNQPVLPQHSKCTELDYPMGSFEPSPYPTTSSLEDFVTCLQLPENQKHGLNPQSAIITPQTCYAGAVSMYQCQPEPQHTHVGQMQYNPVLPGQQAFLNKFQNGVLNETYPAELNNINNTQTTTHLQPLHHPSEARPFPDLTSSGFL
* marks the source's active call; other numbers are inactive results; . = no result given. Only some compounds are listed: those with a hit (about 5.4% of all), similar ones and a draw of the others.

SMILES	GAA850 FXN act	HSF1 activator	HSF1 inh	NR0B1 inh	AHR act
COc1ccc(-n2ccnc2SCC(=O)Nc2ccc(OC)cc2OC)cc1	-1	20	3	0	10
O=C(Nc1ccccc1)c1ccc2snnc2c1	1	6	4	2	63*
Cc1cccc(NC(=O)N2CCC(NC(=O)C3CCCCC3)CC2)c1	1	-3	-7	1	0
CCCNC(=O)Nc1ccc(C)cc1C	1	51*	25	-1	5
Cc1ccc(/C(N)=N/OC(=O)CSc2ccccc2)cc1	4	62*	45	4	1
CC(C)COC(=O)N(C)C[C@H]1OCc2cnnn2CCCC(=O)N([C@H](C)CO)C[C@@H]1C	-1	.	.	0	.
COc1cc(OC)cc(C(=O)NNC(=O)NC2CCCCC2)c1	-4	22	-6	0	1
NC(=O)NN=C1CCN2CCCc3cccc1c32	1	.	.	1	.
O=C(Cn1ccc([N+](=O)[O-])n1)N1CCCCC1	1	-3	1	5.5*	1
O=C(CSc1nnc(NC(=O)c2ccccc2F)s1)NC1CC1	4	15	12	2	5
C/C(=N\NC(=O)c1ccc(CN(C)S(=O)(=O)c2ccc(C)cc2)cc1)c1ccc(OC(F)F)cc1	0	1	3	0	12
NC(=O)C1CCN(C2=C(Cl)C(=O)c3ccccc3C2=O)CC1	3	75*	41	-2	19
CNC(=O)c1sc(N2N=C3/C(=C/c4ccccc4)CCCC3C2c2ccccc2)nc1C (stereo not given)	-2	30	3	2	25
COc1nc(Nc2cccc(C(F)(F)F)c2)nc(OC)n1	5	59*	22	-1	24
CC(CN1CCOCC1)OC(=O)C(C)(c1ccccc1)c1ccccc1 (stereo not given)	2	-24	-3	0	-8
O=C(Nc1ccc(NC(=S)NC(=O)c2ccccc2Cl)cc1)c1cccc(Cl)c1	-2	56*	41	1	-3
COc1ccc(C(=O)Cc2nnc(C)s2)cc1	5	-3	4	4.8*	6
O=C1NC(Cc2ccc(O)cc2)c2nc3cc(F)ccc3c(=O)n2-c2cc3ccccc3cc21 (stereo not given)	-7	.	.	-1	.
Cc1ccc(O)c(C(=O)c2cnc3c(c2)c(=O)n(C)c(=O)n3C)c1	2	26	3	.	8
CSCCC(NC(=O)c1ccccc1Cl)C(=O)NNC(=O)c1ccccc1O (stereo not given)	1	-3	-1	1	58*
Nc1c(C(=O)C2CC2)sc2nc(-c3ccccc3)cc(C(F)(F)F)c12	1	0	-1	0	16
Cc1nc([N+](=O)[O-])c(Br)n1CC(=O)c1cccc([N+](=O)[O-])c1	-3	102*	75	0	0
COc1ccc(C(=O)N/N=C/C(Br)=C/c2ccccc2)cc1	2	148*	116	0	16
c1ccc(NCc2cccnc2)cc1	-3	.	.	2	1
Cc1ccc(-n2[nH]c(C)c(/C=C3/C=Nc4ccccc43)c2=O)cc1C	3	12	-4	3	60*
SMILES	GAA850 FXN act	HSF1 activator	HSF1 inh	NR0B1 inh	AHR act
CCC1(c2ccccc2)SC(=O)NC1=O (stereo not given)	0	.	.	4	.
CCOC(=O)c1ccc2ncc(-c3ccccc3)nc2c1	6	62*	33	2	.
COc1ccc(NC(=O)CC2Nc3cc(C)c(C)cc3NC2=O)c([N+](=O)[O-])c1 (stereo not given)	3	-5	7	0	61*
O=C(Nc1nc2ccc(Cl)cc2s1)C1CCCO1 (stereo not given)	2	-13	-15	2	-3
O=C(Nc1ccccc1)N1CCC(C(=O)N2CCN(c3ccccc3F)CC2)CC1	-1	.	.	1	-3
Fc1ccccc1-c1csc(=Nc2cccnc2)n1CCCn1ccnc1	-3	-20	-18	0	70*
Cc1c(C(=O)Nc2ccc(Cl)cn2)oc2ccccc12	-1	9	10	3	64*
O=C/C(=C\Nc1ccccn1)c1nc2ccccc2o1	-2	23	9	1	21
O=C(N/N=C/c1ccc(F)cc1)c1cc(-c2ccc3c(c2)OCO3)n[nH]1	1	25	8	4.6*	39
Cc1cc(C)n(-c2cc(C(C)(C)C)nc3c(-c4ccc(Cl)cc4)cnn23)n1	1	21	1	0	-4
CC(=NN(Cc1ccccc1)c1ccccc1)c1ccccc1	4	.	.	4.5*	.
CCCc1ccc(C(=O)O/N=C(\N)c2ccccn2)cc1	-9	-83	-83*	-9	-15
COc1ccc(-c2cc(C(F)(F)F)n3nc(N)nc3n2)cc1	3	5	4	0	-8
CN(Cc1nc(-c2ccccc2)no1)C(=O)c1ccc2c(c1)OCO2	2	-62	-59*	1	6
Cc1ccc(-c2cc(-c3ccccc3)nc(NN)n2)cc1	0	1	0	0	66*
O=C(Nc1ccc(Nc2ccccc2)cc1)c1ccccc1	.	32	15	.	-5
Oc1ccc(-c2cnc(-c3ccc(O)cc3)nc2)cc1	3	67*	42	-2	7
Fc1ccc(Sc2ccccc2CNC2=NCCN2)cc1	-3	55*	9	-2	0
COc1ccc(NC(=O)c2c(NC(=O)CNCc3ccco3)sc3c2CCC3)c(OC)c1	0	6	-1	1	6
O=S1(=O)CCC(NCC2CCCO2)C1 (stereo not given)	2	-3	0	7.4*	-2
Cc1nc(N)sc1C(=O)N/N=C/c1ccc([N+](=O)[O-])cc1	1	27	6	.	29
COC(=O)c1cnc(N2CCCN(S(=O)(=O)c3ccccc3)CC2)nc1C(F)(F)F	1	-22	-13	0	2
COCCN(Cc1cn[nH]c1-c1ccc2cc(OC)ccc2c1)C(C)C	4	56*	38	1	.
O=C(Nc1ccc([N+](=O)[O-])cc1)Nc1ccc2c(c1)OCCO2	1	64*	31	3	5
Cc1cc(OCC(=O)NC(C)C)cc(C)c1Br	1	16	-1	4.4*	29
CCCn1c(N)c(C(=O)CSc2nc3ccccc3c(=O)n2Cc2ccccc2)c(=O)[nH]c1=O	0	-89	-84*	2	1
CCN(CC)c1ccc(C(=O)Nc2cccc(F)c2)cc1	1	61*	27	1	-5
